From PubChem BioAssay (NCATS)
Results filed as inconclusive are left out. A call without a number means that no potency is given here. Unmarked numbers belong to inactive results. Calls of active or inactive are those of the source. Calls follow the shape of the dose curve; as a rule, active = well fitted curve in the direction sought with a large enough effect; inconclusive = small, poorly fitted or top-dose-only effect, or another doubt; inactive = no such curve, though single readings can be large; an effect the other way counts as inactive or inconclusive.

Legend:
[1] = Viability qHTS for spleen associated tyrosine kinase inhibitor (SYKi) naive MV4-11 cells (AID 1963823); also: nearly all actives have a fitted effect of over 40% in size
How it was run: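 Viability of MV4-11 AML cells lacking prior SYK inhibitor exposure is scored by CellTiter-Glo luminescence following 72 hr compound incubation at 37 C, 5% CO2, seeded at 500 cells per well.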

[2] = Viability qHTS for spleen associated tyrosine kinase inhibitor (SYKi) drug resistant MV4-11 cells (AID 1963824); also: nearly all actives have a fitted effect of over 35% in size
How it was run: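 SYK inhibitor-resistant MV4-11 AML cells, 500 per well, added to predispensed compounds and incubated 72 hr at 37 C, 5% CO2. Viability measured by CellTiter-Glo luminescence after 10 min at room temperature.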

[3] = Cellular viability qHTS for adrenocortical cancer (ACC) cell line SW-13 (AID 1963989); details: SW-13 ACC cells viability, CellTiter-Glo, 48 h; activity (max response): hits give low values; also: nearly all actives have a fitted effect of over 65% in size;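 as to activity (max response): cells grown in serum-free medium with ITS supplement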
How it was run: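 SW-13 cells in ITS-supplemented serum-free DMEM were plated overnight, then exposed for 48 h at 37C to compound titrations (up to 46 uM final). Viability was read by CellTiter-Glo luminescence; four-parameter logistic fits gave IC50 and efficacy.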

[4] = Cellular viability qHTS for adrenocortical cancer (ACC) cell line NCI-H295R (AID 1963990); also: nearly all actives have a fitted effect of over 60% in size
How it was run: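 Luminescent ATP read-out (CellTiter-Glo, 20 min RT) after 48 h drug exposure of NCI-H295R cells; a titration up to 46 uM final. Data normalized to doxorubicin (100% inhibition) and DMSO (0%); 4-parameter fit gives IC50, max response.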
Potency is read from the fitted curve at half-maximal effect.

| Compound | Potency [1] | Potency [2] | activity (max response) [3] [%] | Potency [4] | Potency [3] |
| --- | --- | --- | --- | --- | --- |
| O=C(O)Cc1ccccc1Oc1ccc(Cl)cc1Cl | inactive | inactive | 4.63 | inactive | – |
| COc1cc(C)[nH]c(=O)c1CN1CCc2c(Cl)cc([C@H](OC)C3COC3)c(Cl)c2C1=O | inactive | inactive | -0.836 | inactive | – |
| Nc1ncnc2c1c(-c1cccc(OCc3ccccc3)c1)cn2C1CC(CN2CCCC2)C1 (configuration not stated) | 517 nM (active) | 1300 nM (active) | – | 2240 nM (active) | 25100 nM (active) |
